According to PubChem BioAssay (EPA / NIEHS):
Records with an inconclusive call do not appear. Calls of active or inactive are those of the source. The calls were made as follows, unless noted: active = hit-call score of the fitted dose curve at least 0.9, where 1 is the maximum; inconclusive = response in the unintended direction; inactive = score below 0.9.

Assays:
[1] = test system: guinea pig Dopamine Transporter (DAT), gene 100714898; experiment: NVS_TR_gDAT: NovaScreen (NVS) Transporter Assay for guinea pig Dopamine Transporter (DAT) (AID 2283369);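 also: active compounds lower bound radioligand signal relative to DMSO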
Summary of the method: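 Scintillation counts of filter-retained radioligand report binding to guinea pig striatal membranes after 2 h. Activity scored as signal loss relative to DMSO, first at 25 uM in duplicate, then in concentration series to 50 uM.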

[2] = target: human Dopamine Transporter (DAT), SLC6A3 (gene 6531) (UniProt Q01959); experiment: NVS_TR_hDAT: NovaScreen (NVS) Transporter Assay for human Dopamine Transporter (DAT) (AID 2283374);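 also: activity means loss of bound radioligand signal relative to DMSO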
human Dopamine Transporter (DAT), SLC6A3 (gene 6531), sequence (Q01959 whole entry, looked up): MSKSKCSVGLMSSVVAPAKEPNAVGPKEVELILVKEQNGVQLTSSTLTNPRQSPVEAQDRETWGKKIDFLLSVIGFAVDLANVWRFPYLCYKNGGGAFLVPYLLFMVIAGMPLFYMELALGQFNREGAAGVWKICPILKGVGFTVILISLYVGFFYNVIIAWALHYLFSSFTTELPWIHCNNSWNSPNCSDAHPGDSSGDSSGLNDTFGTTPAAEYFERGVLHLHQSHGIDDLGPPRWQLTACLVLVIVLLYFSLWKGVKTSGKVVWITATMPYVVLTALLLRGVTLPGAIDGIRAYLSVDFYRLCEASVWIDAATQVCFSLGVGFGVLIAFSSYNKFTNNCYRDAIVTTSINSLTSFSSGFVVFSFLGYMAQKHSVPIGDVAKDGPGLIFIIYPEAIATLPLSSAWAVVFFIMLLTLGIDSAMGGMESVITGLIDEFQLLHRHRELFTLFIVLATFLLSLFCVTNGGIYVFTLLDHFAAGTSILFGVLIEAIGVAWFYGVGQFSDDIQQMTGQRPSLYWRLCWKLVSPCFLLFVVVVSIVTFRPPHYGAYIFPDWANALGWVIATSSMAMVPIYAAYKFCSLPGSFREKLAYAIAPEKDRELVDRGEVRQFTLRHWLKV
Summary of the method: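 Cell-free radioligand binding to extracted human DAT protein, read 1 h after dosing by filter-based scintillation counting. Loss of specific binding scored against DMSO baseline; primary screen in duplicate at 25 uM, actives then run in concentration series.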

[3] = target: human Norepinephrine Transporter (NET), SLC6A2 (gene 6530) (UniProt P23975); experiment: NVS_TR_hNET: NovaScreen (NVS) Transporter Assay for human Norepinephrine Transporter (NET) (AID 2283377);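 also: cell-free membrane protein extracted from CHO cells expressing human NET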
human Norepinephrine Transporter (NET), SLC6A2 (gene 6530), sequence (P23975 whole entry, looked up): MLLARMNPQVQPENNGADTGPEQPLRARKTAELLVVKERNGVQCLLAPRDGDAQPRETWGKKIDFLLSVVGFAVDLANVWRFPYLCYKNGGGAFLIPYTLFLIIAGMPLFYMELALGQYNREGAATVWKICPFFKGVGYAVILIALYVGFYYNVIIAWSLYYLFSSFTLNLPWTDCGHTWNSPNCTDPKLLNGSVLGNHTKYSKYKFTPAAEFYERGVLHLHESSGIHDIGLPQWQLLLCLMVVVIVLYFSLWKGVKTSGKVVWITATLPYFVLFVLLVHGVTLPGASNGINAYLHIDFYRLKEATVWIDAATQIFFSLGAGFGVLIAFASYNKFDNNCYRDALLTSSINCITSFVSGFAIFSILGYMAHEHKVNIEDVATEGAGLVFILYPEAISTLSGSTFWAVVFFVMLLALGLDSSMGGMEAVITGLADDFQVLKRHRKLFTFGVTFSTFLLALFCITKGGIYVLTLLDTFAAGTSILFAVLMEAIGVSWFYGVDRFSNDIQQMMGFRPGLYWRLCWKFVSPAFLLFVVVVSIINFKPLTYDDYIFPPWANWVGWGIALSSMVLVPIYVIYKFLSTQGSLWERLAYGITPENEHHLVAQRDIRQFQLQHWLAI
Summary of the method: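 Radioligand binding to human NET in cell-free CHO-derived protein preparations, read by filter-based scintillation counting 1 hour after dosing. Loss of signal versus DMSO baseline indicated displacement; primary screening in duplicate at 25 uM, actives then titrated.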

[4] = CEETOX_H295R_OHPREG: CeeTox H295R High-throughput Steroidogenesis Assay for OH-Pregnenolone (OHPREG) (AID 2283434; active = hit-call score of the fitted dose curve at least 0.9, where 1 is the maximum; inactive = score below 0.9); conditions: actives raise or lower the signal
Summary of the method: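 Human adrenal H295R cells were prestimulated 48 h with 10 uM forskolin, then exposed 48 h to chemical in 0.1% DMSO. Medium 17alpha-hydroxypregnenolone was quantified by HPLC-MS/MS after MTBE extraction; bidirectional fitting versus DMSO baseline.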

[5] = CEETOX_H295R_OHPROG: CeeTox H295R High-throughput Steroidogenesis Assay for OH-Progesterone (OHPROG) (AID 2283435; active = hit-call score of the fitted dose curve at least 0.9, where 1 is the maximum; inactive = score below 0.9;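 as to AC50: 17alpha-hydroxyprogesterone secreted into medium measured by HPLC-MS/MS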); conditions: actives raise or lower the signal
Summary of the method: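 Secreted 17alpha-hydroxyprogesterone is read by tandem MS from media of forskolin-primed H295R cells dosed with chemical for 48 h. Activity is fitted in both directions against DMSO baseline; cytotoxic concentrations are re-tested diluted.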

[6] = target: rat Androgen Receptor (AR), Ar (gene 24208) (UniProt P15207); experiment: NVS_NR_rAR: NovaScreen (NVS) Nuclear Receptor Binding Assay for rat Androgen Receptor (AR) (AID 2283366)
Summary of the method: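 Cell-free radioligand binding on extracts of prostate from testosterone-pretreated rats, read by filter-based scintillation counting 18 h after dosing. Loss of bound signal fitted positively versus DMSO; primary screen in duplicate at 25 uM, actives followed up in concentration series.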

[7] = target: guinea pig Sigma Receptor, Non-selective Binding, SIGMAR1 (gene 100135589) (UniProt Q60492); experiment: NVS_OR_gSIGMA_NonSelective: NovaScreen (NVS) Nuclear Receptor Binding Assay for guinea pig Sigma Receptor, Non-selective Binding (AID 2283367)
guinea pig Sigma Receptor, Non-selective Binding, SIGMAR1 (gene 100135589), sequence (Q60492 whole entry, looked up): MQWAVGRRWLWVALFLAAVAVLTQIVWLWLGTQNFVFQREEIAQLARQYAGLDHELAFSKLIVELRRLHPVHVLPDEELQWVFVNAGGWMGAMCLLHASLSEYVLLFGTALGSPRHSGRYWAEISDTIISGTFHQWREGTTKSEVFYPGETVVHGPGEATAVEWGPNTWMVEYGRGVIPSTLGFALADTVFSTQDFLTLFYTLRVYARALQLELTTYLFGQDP
Summary of the method: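 Guinea pig brain membranes, cell-free radioligand binding; read 1 h after dosing by filter-based scintillation counting. Loss of signal vs DMSO baseline taken as displacement. Primary screen single concentration 25 uM in duplicate; actives retested in concentration series.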

[8] = target: Peroxisome proliferator-activated receptor gamma (Homo sapiens) (UniProt P37231); experiment: NVS_NR_hPPARg: NovaScreen (NVS) Nuclear Receptor Binding Assay for human Peroxisome Proliferator-activated Receptor gamma (PPARg) (AID 2283370)
Peroxisome proliferator-activated receptor gamma (Homo sapiens), sequence (P37231 whole entry, looked up, the tested form may be a part): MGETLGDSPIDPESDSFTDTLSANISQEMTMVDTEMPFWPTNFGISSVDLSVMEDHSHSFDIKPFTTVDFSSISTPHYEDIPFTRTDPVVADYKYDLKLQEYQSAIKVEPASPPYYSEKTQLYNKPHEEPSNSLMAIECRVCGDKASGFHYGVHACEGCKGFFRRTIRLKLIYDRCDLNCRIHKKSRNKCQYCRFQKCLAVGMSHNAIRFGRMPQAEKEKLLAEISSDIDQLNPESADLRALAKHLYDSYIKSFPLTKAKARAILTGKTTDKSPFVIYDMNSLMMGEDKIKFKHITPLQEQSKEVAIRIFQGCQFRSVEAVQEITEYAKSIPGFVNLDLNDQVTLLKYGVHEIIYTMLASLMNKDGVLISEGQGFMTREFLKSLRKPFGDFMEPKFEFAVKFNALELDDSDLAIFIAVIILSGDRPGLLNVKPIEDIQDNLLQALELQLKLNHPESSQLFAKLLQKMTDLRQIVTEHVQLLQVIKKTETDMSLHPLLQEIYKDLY
Summary of the method: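 Chemicals were tested first in duplicate at 25 uM, then in concentration series if active. Binding to cell-free PPARg protein was measured by fluorescence polarization after 2 h, with loss of signal scored against DMSO.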

[9] = target: Agonist Androgen Response Element (ARE), AR (gene 367) (UniProt P10275); experiment: OT_AR_ARELUC_AG_1440: Odyssey Thera (OT) 24-hour CHO-K1 Luciferase Assay for Agonist Androgen Response Element (ARE) (AID 2283379)
Agonist Androgen Response Element (ARE), AR (gene 367), sequence (P10275 whole entry, looked up): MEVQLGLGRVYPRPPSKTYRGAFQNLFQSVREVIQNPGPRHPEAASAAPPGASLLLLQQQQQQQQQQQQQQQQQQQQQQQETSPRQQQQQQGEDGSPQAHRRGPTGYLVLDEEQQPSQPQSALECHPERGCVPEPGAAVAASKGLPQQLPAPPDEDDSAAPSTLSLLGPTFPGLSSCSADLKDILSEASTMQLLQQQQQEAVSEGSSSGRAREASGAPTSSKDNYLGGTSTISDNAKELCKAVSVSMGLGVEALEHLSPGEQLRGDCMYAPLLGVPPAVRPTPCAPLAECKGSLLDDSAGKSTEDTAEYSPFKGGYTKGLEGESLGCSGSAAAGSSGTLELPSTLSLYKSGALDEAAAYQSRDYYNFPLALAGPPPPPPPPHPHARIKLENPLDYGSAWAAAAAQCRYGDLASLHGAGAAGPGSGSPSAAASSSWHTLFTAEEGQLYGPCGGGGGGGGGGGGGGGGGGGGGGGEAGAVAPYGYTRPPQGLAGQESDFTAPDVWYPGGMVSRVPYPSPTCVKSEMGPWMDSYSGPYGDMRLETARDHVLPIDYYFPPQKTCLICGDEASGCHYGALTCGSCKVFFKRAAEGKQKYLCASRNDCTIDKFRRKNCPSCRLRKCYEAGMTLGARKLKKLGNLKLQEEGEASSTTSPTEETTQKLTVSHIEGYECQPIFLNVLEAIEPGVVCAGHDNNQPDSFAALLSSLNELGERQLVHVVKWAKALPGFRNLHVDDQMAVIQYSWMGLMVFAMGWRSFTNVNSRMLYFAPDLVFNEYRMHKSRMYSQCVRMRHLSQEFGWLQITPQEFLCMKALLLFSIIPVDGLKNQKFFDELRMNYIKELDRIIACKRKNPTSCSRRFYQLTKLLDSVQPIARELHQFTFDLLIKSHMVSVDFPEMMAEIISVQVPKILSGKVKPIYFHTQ
Summary of the method: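 Seed CHO-K1 cells; dose compounds for 24 h; add D-luciferin plus ATP in PBS; read luminescence. Signal increase relative to vehicle defines agonist activity, with at least 3 replicate wells per sample.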

[10] = target: Estrogen receptor beta (Homo sapiens) (UniProt Q92731); experiment: OT_ER_ERbERb_1440: Odyssey Thera (OT) 24-hour HEK293T Protein-Complementation Assay for Estrogen Receptor-beta/-beta Homodimer (AID 2283380);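 also: fluorescence gain from ER beta LBD homodimer complementation read by laser scanning cytometry; scored as signal increase over DMSO baseline for both agonists and antagonists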
Estrogen receptor beta (Homo sapiens), sequence (Q92731 whole entry, looked up, the tested form may be a part): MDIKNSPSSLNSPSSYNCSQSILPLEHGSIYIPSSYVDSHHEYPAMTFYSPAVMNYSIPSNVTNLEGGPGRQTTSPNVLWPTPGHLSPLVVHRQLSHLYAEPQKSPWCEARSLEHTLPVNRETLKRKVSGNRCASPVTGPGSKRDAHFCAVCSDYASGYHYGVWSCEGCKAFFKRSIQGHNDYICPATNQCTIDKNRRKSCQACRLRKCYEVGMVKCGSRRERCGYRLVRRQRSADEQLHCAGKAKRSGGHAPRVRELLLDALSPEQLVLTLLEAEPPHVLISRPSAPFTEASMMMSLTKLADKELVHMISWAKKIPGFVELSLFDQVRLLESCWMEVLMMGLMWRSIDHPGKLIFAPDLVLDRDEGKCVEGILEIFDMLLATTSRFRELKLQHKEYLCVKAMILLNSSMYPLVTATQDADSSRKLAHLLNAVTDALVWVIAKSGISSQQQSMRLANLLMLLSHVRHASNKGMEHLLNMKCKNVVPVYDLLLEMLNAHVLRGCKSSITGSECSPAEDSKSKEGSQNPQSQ
Summary of the method: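 HEK293T cells stably expressing human ER-beta LBD (aa 310-547) PCA homodimer pair, dosed 24 h; formaldehyde-fixed, Draq5-stained. Readout: increase in nuclear (agonist) or nuclear plus cytoplasmic (antagonist) fluorescence intensity versus DMSO, gain-of-signal fitting.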

[11] = target: Estrogen receptor (Homo sapiens) (UniProt P03372); experiment: OT_ERa_GFPERaERE_0480: Odyssey Thera (OT) 8-hour HeLa Transcription Induction Assay for Estrogen Receptor (AID 2283381; active = hit-call score of the fitted dose curve at least 0.9, where 1 is the maximum; inactive = score below 0.9)
Estrogen receptor (Homo sapiens), sequence (P03372 whole entry, looked up): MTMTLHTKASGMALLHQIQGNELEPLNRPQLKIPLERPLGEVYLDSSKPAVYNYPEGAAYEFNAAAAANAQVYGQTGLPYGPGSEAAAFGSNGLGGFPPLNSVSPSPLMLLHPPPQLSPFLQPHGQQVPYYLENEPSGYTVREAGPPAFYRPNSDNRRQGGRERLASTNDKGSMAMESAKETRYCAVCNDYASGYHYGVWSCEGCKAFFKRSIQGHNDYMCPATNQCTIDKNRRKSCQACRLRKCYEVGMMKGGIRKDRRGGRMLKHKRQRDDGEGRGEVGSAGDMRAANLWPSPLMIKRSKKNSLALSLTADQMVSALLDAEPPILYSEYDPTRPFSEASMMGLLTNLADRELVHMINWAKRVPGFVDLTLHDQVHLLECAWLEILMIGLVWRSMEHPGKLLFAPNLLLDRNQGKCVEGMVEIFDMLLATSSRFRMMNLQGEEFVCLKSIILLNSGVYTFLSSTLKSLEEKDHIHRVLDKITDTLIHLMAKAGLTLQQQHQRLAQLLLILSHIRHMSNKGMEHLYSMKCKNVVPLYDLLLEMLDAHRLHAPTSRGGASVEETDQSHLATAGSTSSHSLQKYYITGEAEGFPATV
Summary of the method: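 Cells (HeLa) receive compound; after 8 h, reporter fluorescence is imaged and quantified by high-content analysis. Gain-of-signal relative to DMSO gives the endpoint.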

[12] = target: Estrogen receptor (Homo sapiens) (UniProt P03372); experiment: OT_ERa_GFPERaERE_0120: Odyssey Thera (OT) 2-hour HeLa Transcription Induction Assay for Estrogen Receptor (AID 2283382)
Summary of the method: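 Measures ESR1 pathway reporter gain-of-signal in HeLa cells after a 2-hour treatment, detected as fluorescent protein induction by microscopy, DMSO as baseline.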

[13] = target: Bile acid receptor (Homo sapiens) (UniProt Q96RI1); experiment: OT_FXR_FXRSRC1_0480: Odyssey Thera (OT) 8-hour HEK293T Protein-Complementation Assay for Farnesoid X receptor/SRC-1 Co-activator (AID 2283383)
Bile acid receptor (Homo sapiens), sequence (Q96RI1 whole entry, looked up, the tested form may be a part): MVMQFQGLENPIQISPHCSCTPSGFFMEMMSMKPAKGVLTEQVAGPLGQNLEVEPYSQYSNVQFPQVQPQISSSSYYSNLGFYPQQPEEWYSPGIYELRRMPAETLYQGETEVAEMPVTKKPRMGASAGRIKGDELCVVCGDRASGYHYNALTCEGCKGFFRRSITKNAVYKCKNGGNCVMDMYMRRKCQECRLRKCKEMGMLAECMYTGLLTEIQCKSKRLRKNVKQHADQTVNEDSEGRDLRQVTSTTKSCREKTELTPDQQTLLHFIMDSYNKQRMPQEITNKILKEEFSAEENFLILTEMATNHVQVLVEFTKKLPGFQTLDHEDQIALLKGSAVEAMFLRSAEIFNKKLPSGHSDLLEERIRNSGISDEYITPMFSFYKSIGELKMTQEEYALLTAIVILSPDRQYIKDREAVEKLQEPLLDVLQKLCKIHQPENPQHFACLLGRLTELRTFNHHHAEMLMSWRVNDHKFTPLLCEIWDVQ
Summary of the method: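 Co-activator recruitment to FXR was measured in living HEK293T cells, where interaction of the two fused partners restored an active fluorescent reporter. Signal gain after 8 h treatment was referenced to DMSO.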

[14] = target: Bile acid receptor (Homo sapiens) (UniProt Q96RI1); experiment: OT_FXR_FXRSRC1_1440: Odyssey Thera (OT) 24-hour HEK293T Protein-Complementation Assay for Farnesoid X receptor/SRC-1 Co-activator (AID 2283384)
Summary of the method: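 Cell-based binding reporter: interaction of FXR with SRC-1 brings reporter fragments together, giving a fluorescence signal read 24 h after dosing of HEK293T cells.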

[15] = target: Retinoic acid receptor RXR-alpha (Homo sapiens) (UniProt P19793); experiment: OT_NURR1_NURR1RXRa_0480: Odyssey Thera (OT) 8-hour HEK293T Protein Complementation Assay for Nurr1/retinoid X receptor (RXR) (AID 2283385)
Retinoic acid receptor RXR-alpha (Homo sapiens), sequence (P19793 whole entry, looked up, the tested form may be a part): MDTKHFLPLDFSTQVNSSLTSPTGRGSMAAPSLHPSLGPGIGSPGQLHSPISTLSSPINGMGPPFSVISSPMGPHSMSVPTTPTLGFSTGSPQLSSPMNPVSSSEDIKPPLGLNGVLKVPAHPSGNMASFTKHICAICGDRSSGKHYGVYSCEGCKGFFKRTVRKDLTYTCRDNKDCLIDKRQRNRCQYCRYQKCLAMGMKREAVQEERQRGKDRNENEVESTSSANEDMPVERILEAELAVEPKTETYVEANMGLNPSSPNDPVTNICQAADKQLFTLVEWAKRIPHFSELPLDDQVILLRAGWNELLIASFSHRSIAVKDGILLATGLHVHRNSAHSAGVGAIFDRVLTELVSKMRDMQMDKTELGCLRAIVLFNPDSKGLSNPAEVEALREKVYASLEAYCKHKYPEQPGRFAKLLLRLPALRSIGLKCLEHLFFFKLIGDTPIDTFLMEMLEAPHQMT
Summary of the method: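 Compounds are applied to HEK293T cells carrying Nurr1 and RXRα linked to reporter fragments. After 8 h, fluorescence intensity reports heterodimer formation, with DMSO as baseline.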

[16] = target: Retinoic acid receptor RXR-alpha (Homo sapiens) (UniProt P19793); experiment: OT_NURR1_NURR1RXRa_1440: Odyssey Thera (OT) 24-hour HEK293T Protein Complementation Assay for Nurr1/retinoid X receptor (RXR) (AID 2283386)
Summary of the method: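 Measured as fluorescence from a reconstituted split reporter, this 24 h HEK293T complementation assay scores compound-induced gain of Nurr1/RXRα association relative to DMSO.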

[17] = target: Peroxisome proliferator-activated receptor gamma (Homo sapiens) (UniProt P37231); experiment: OT_PPARg_PPARgSRC1_0480: Odyssey Thera (OT) 8-hour Protein-Complementation Assay for Peroxisome Proliferator-activated Receptor Gamma / SRC-1 Co-activator (AID 2283387);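 also: nuclear to cytoplasmic split Venus YFP fluorescence ratio reporting PPARg SRC-1 interaction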
Summary of the method: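 Read-out: 488 nm N/C fluorescence ratio from complemented Venus YFP fragments, ≥350 cells per image, gain-of-signal fitted against DMSO baseline. Fusions of PPARg/SRC-1 with IFP1/IFP2 expressed transiently in HEK293T; compounds applied 8 h.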

[18] = CEETOX_H295R_ANDR: CeeTox H295R High-throughput Steroidogenesis Assay for Androstenedione (ANDR) (AID 2283436; active = hit-call score of the fitted dose curve at least 0.9, where 1 is the maximum; inactive = score below 0.9); conditions: actives raise or lower the signal
Summary of the method: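 H295R human adrenal cells (passages ≤10) were exposed to test chemicals for 48 h; androstenedione in medium was MTBE-extracted and quantified by HPLC-MS/MS against a 7-point standard curve. Bidirectional fitting used DMSO as baseline.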

[19] = target: Peroxisome proliferator-activated receptor gamma (Homo sapiens) (UniProt P37231); experiment: OT_PPARg_PPARgSRC1_1440: Odyssey Thera (OT) 24-hour Protein-Complementation Assay for Peroxisome Proliferator-activated Receptor Gamma/ SRC-1 Co-activator (AID 2283388);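 also: nuclear to cytoplasmic ratio of reconstituted Venus YFP fluorescence in fixed imaged cells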
Summary of the method: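 Protein-fragment complementation between PPARg and coactivator SRC-1 was measured by fluorescence imaging in transiently transfected HEK293T cells after 24 h treatment. Signal was quantified as N/C ratio in the 488 nm channel, with DMSO as negative control.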

Measured: AC50

Oc1cccc(-c2ccccc2)c1
active: [1] 13.9 µM | [2] 10.6 µM | [5] 9.06 µM
inactive: [3] | [4]

[Cl][Sn]([c]1ccccc1)([c]1ccccc1)[c]1ccccc1
active: [6] 2.42 µM | [2] 2.89 µM | [3] 1.19 µM

CCCCCCCCCCBr
active: [7] 0.87 µM

CC(=Cc1ccccc1)[N+](=O)[O-]
inactive: [8] | [9] | [10]
active: [11] 16.6 µM | [12] 19.8 µM

O=S1OC[C@@H]2[C@H](CO1)[C@]1(Cl)C(Cl)=C(Cl)[C@@]2(Cl)C1(Cl)Cl (stereo partly specified)
active: [8] 14.9 µM | [11] 12.6 µM | [13] 43.3 µM | [14] 68.1 µM | [15] 91.8 µM | [4] 12.1 µM | [5] 41.2 µM | [18] 50 µM
inactive: [9] | [12] | [16] | [17]

Oc1c(Cl)cc(Cl)cc1Cl
inactive: [10] | [4]
active: [5] 66.5 µM

Clc1cccc(Cl)c1Cl
inactive: [15] | [16] | [17]

OCCN(CCO)CCO
inactive: [15] | [16]

COC(=O)Nc1cccc(OC(=O)Nc2cccc(C)c2)c1
active: [4] 4.29 µM
inactive: [10] | [14] | [15] | [16] | [17] | [5]

Cc1cc(C)cc(C)c1
inactive: [10] | [15] | [16] | [4] | [5]

O=C(CBr)c1ccc(O)cc1
inactive: [10] | [13] | [14] | [15] | [16] | [17]

CC(C)(COCC1CO1)COCC1CO1 (stereo unspecified)
inactive: [4] | [5]

O=c1nc(O)n(Cl)c(=O)n1Cl
inactive: [15] | [16] | [17]

N#CS
inactive: [16] | [17] | [19]

COc1nn(C(=O)NS(=O)(=O)c2ccccc2OC(F)(F)F)c(=O)n1C
inactive: [10] | [14] | [15] | [16] | [17]

O=C(N[C@H]1CN2CCC1CC2)c1ccc2c(c1)OCCO2
inactive: [10] | [15] | [16] | [17] | [19]

CC(C)(C)c1cc([N+](=O)[O-])cc(C(C)(C)C)c1O
inactive: [4] | [5]

CCN(CCO)CCO
inactive: [10] | [11] | [12] | [16] | [17] | [19]

OC(Cc1ccccc1Cl)(Cn1cncn1)C1(Cl)CC1 (stereo unspecified)
active: [4] 1.37 µM
inactive: [5]

Cc1cc(Cl)ccc1O
active: [10] 63.8 µM | [5] 28.3 µM
inactive: [13] | [14] | [15] | [17] | [4]

COc1ccc(N)cc1
active: [16] 13.8 µM | [5] 31.7 µM
inactive: [17] | [19] | [4]

Nc1ncn[nH]1
inactive: [10] | [13] | [16] | [17]

Clc1cccc(Cl)c1
inactive: [10] | [16] | [17]

C=CCN=C=S
inactive: [11] | [12] | [13] | [15] | [17]

CCCCCCCCCCCCOS(=O)(=O)O
inactive: [15] | [16]

C[C@]12CC[C@@H](O)C[C@@H]1CC[C@@H]1[C@@H]2CC[C@]2(C)C(=O)CC[C@@H]12
active: [5] 1.87 µM
inactive: [4]

OCCCCO
inactive: [13] | [14] | [15] | [16] | [17]

Cc1ccccc1OP(=O)(Oc1ccccc1C)Oc1ccccc1C
inactive: [4] | [5] | [18]

O=c1[nH]c(=O)n(Cl)c(=O)n1Cl
inactive: [15] | [16] | [17]

CN(N=O)C(N)=O
inactive: [10] | [15] | [17]

Nc1ccc(N)cc1
active: [10] 12.4 µM
inactive: [14] | [15] | [16] | [17] | [19] | [4] | [5]

CN(C)C(=S)S
inactive: [10] | [15] | [16]

CCOP(=S)(OCC)O/N=C(\C#N)c1ccccc1
active: [10] 50 µM | [13] 32.5 µM
inactive: [14] | [15] | [16] | [17] | [4] | [5]
